Cy5 interf NS3h – counter-screen for HCV NS3 helicase inhibitors: fluorescence interference; AID 720488; 16,000 tested, 6% active; fluorescence interference ratio at 100 µM; Cy5-dT15 DNA with NS3h; actives lie on both sides; signal over control mean, under 1 quenches;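 active = compound fluorescence over control fluorescence at most 0.8, a quencher, or at least a set upper limit, an enhancer; inactive = ratio between 0.8 and the set upper limit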
HCV NS3h FP – blocks HCV NS3 helicase binding to DNA. inhibition, % at 100 µM. 16,000 tested, 1.6% active. AID 687043. NS3h Cy5-dT15 DNA binding, fluorescence polarization;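 active = inhibition above the average over every tested compound plus 3 SD, cut at about 40% in these data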
An asterisk follows results filed as active. Sampled rows, rich in hits. Any-hit rate of the full collection: about 6.9%.

SMILES	Cy5 interf NS3h	HCV NS3h FP
CC(C)c1ccc(N=C2C(=O)Nc3ccc(Br)cc32)cc1	1.02	3.6
Cc1ccc(S(=O)(=O)NCCOc2ccccc2Cl)cc1[N+](=O)[O-]	0.791*	4.8
CCOC(=O)c1c(-c2ccc(OC)cc2)csc1NC(=O)c1cccc([N+](=O)[O-])c1	0.745*	12.3
O=P(CCCO)(c1ccccc1)c1ccccc1	0.943	1.6
CCOc1cc(OCC)cc(C(=O)Nc2cccc(C(F)(F)F)c2)c1	0.501*	20.7
CCOc1cc(/C=C2\C(=O)NC(=O)N(c3ccc(Cl)cc3)C2=O)cc(Cl)c1OCC	0.989	9.2
CCN(CC)c1ccc(C=Nc2nc(-c3ccccc3)c(C)s2)cc1	1.17	10.0
Cc1cc(C)c(N2C(=O)NC(=O)C(=Cc3ccoc3)C2=O)c(C)c1	1.01	41.8*
O=C(Cc1ccccc1)N1N=C(c2ccc([N+](=O)[O-])cc2)CC1(O)C(F)(F)F (stereo not given)	0.944	10.6
Cc1cc(C)nc(NS(=O)(=O)c2ccc(NC(=O)c3cc(Cl)cc(Cl)c3)cc2)n1	1.07	6.8
Cc1cccc(Nc2cc(C)c(C#N)c3nc4ccccc4n23)c1	1.05	3.5
COc1cc(/C=C2/C(=O)NN(c3ccc(C)c(C)c3)C2=O)cc([N+](=O)[O-])c1O	0.72*	9.9
Clc1ccc(CNc2ncn[nH]2)cc1	0.97	-2.6
CC12c3ccccc3C(C)(c3ccccc31)C1C(=O)N(c3ccc(C(=O)O)cc3)C(=O)C12 (stereo not given)	0.715*	14.1
CCCCNC(=O)/C(=C\c1ccc(-c2cccc([N+](=O)[O-])c2)o1)NC(=O)c1ccccc1	1.04	7.2
CCC(C(=O)Nc1cccc(C)c1)c1ccccc1 (stereo not given)	0.965	9.9
COc1ccc2c(c1)OCC/C2=N/OC(=O)c1cc(OC)c(OC)c(OC)c1	1.24*	11.0
Cc1cc(/C=C2\C(=O)NC(=S)N(c3ccccc3)C2=O)c(C)n1-c1cccnc1	1.23*	14.7
O=C(CC1S/C(=N/N=C2/CCCc3ccccc32)NC1=O)Nc1ccccc1C(F)(F)F (stereo not given)	1.11	8.2
Cc1ccc(-n2[nH]c(=O)c(C=C3C=Nc4ccccc43)c2O)cc1Cl	0.999	0.7
O=C1C2C3C=CC(C3)C2C(=O)N1c1cccc(-c2nc3ccccc3c(=O)o2)c1 (stereo not given)	0.761*	15.0
Cc1cccc(N2CCN(C(=S)c3ccc(OCc4ccccc4)cc3)CC2)c1	1.01	9.9
COc1ccc(S(=O)(=O)N(CC(=O)Nc2ccc(C(C)=O)cc2)c2ccc(C)cc2)cc1OC	0.914	10.5
NC1=NC(=O)/C(=C\c2ccc(S(=O)(=O)O)cc2)S1	1.1	6.5
O=C(/C=C/c1ccc(F)cc1)Nc1cccc2cccnc12	0.962	9.9
SMILES	Cy5 interf NS3h	HCV NS3h FP
CCOc1c(Br)cc(/C=C(\C#N)c2nn(CCO)c(N)c2C#N)cc1OC	0.792*	-24.7
COC(C)(C)CNS(=O)(=O)c1ccc(C)cc1	0.744*	8.7
Cc1ccc(C2CC(C(F)(F)F)n3nc(C(=O)Nc4ccc(C(C)O)cc4)cc3N2)cc1 (stereo not given)	0.643*	7.7
Cc1ccc(C)c(NC(=O)CN(c2ccc(C(C)C)cc2)S(=O)(=O)c2ccccc2)c1	1.05	15.7
CCOc1cc(C2C(C(=O)OC)=C(C)NC3=C2C(=O)c2ccccc23)ccc1OCc1cccc(F)c1 (stereo not given)	1.02	1.4
CCOc1ccc2nc(NC(=O)c3cccc(Br)c3)sc2c1	1.01	2.1
Clc1ccc(-c2nc(N3CCOCC3)c3ccccc3n2)cc1Cl	1.03	4.2
CC(=O)c1ccc(N2C(=O)c3c(Cl)c(Cl)c(Cl)c(Cl)c3C2=O)cc1	0.705*	8.7
O=C(COc1cccc2ccccc12)NCCO	0.736*	15.0
Cc1ccc(CNC(=O)C(=O)NCc2ccncc2)cc1	1.04	-4.0
COc1ccc(OC)c(-c2nc(-c3ccccc3)c(-c3cccs3)[nH]2)c1	0.919	9.9
COc1ccc(-c2nnc(NC(=O)c3cccc4ccccc34)s2)cc1	0.93	16.5
CSc1nc(N)c2c3c(sc2n1)CCCCC3	1.08	37.0
COc1ccc(-n2c(O)c(C=Nc3ccc(Cl)cc3)c(=O)[nH]c2=O)cc1	0.782*	6.8
O=C(NOC(=O)c1ccccc1Br)c1ccc(Cl)cc1	1.1	7.2
N#Cc1cc(N=Cc2cccc(C=Nc3ccc(N)c(C#N)c3)c2)ccc1N	1.23*	7.3
COc1ccc(S(=O)(=O)N(CC(=O)Nc2cccc3ccccc23)c2ccc(C)cc2)cc1OC	0.684*	27.6
Cc1cccc(-n2c(C)cc(C=O)c2C)c1	1.01	4.5
C/C(=N/N=C1\NC(=O)C(CC(=O)Nc2ccc([N+](=O)[O-])cc2)S1)c1ccc(F)cc1 (stereo not given)	1.03	25.5
O=C(COc1ccccc1)Nc1cc(-c2ccc(F)cc2)[nH]n1	1.11	19.0
O=C(Nc1cc(Cl)cc(Cl)c1)c1ccc2ccccc2c1	1.26*	19.4
COc1ccc(C2CC(c3ccc(C)cc3)=NN2C(C)=O)cc1OC (stereo not given)	1	3.3
O=C(NCCN1CCN(C(=O)c2ccc(Br)cc2)CC1)C(=O)Nc1ccccc1	0.998	2.8
COc1ccccc1CNC(=O)C(=O)Nc1ccccc1C	1.05	3.4
CCOC(=O)C1=C(C)N(c2ccccc2)C(C)=C(C(=O)OCC)C1c1ccc([N+](=O)[O-])cc1	0.95	2.7
SMILES	Cy5 interf NS3h	HCV NS3h FP
O=C(NCCOc1ccc(F)cc1)c1ccccc1-c1ccccc1	0.687*	23.5
O=C(NC(=S)Nc1ccc2oc(-c3ccc(I)cc3)nc2c1)c1ccccc1Cl	0.951	4.3
O=C(O)c1ccc(NC(=O)c2ccc(Cl)c([N+](=O)[O-])c2)cc1	0.901	10.5
CC(C)N(C(=O)c1ccc(C(=O)N(C(C)C)C(C)C)cc1)C(C)C	1.03	-1.3
N#CCCn1cc(/C=N\O)c(-c2ccc(Cl)cc2)n1	0.938	0.3
CCN(CC)c1ccc(/C=C2/SC(=S)N(CNc3cccc(C)c3)C2=O)cc1	0.65*	8.7
COc1cc(Br)cc(/C=C2\C(=O)NN(c3ccccc3)C2=O)c1O	0.818	45.1*
COc1ccc(NC(=O)CN(c2ccc(OC)cc2)S(=O)(=O)c2ccc(C)cc2)cc1	1.08	3.2
Cc1ccc(C2CC(C(F)(F)F)n3nc(C(=O)N4CCN(c5ccc(F)cc5)CC4)cc3N2)cc1 (stereo not given)	0.92	6.4
CC(=O)Nc1ccccc1NC(=O)c1ccc(I)cc1	1.11	6.4
COc1cc(/C=C2\SC(=S)N(C)C2=O)ccc1OC(=O)c1sc2cc(C)ccc2c1Cl	0.873	16.4
Cc1cccc(N2C(=O)/C(=C/c3ccccc3Cl)SC2=S)c1C	0.928	2.6
COc1cc(C=O)ccc1OC(=O)c1cc(OC)c(OC)c(OC)c1	0.67*	0.3
CC(C)c1ccc(C2C(=C(O)c3ccccc3)C(=O)C(=O)N2CC2CCCO2)cc1 (stereo not given)	1.17	4.4
CCC1=NN2C(=N)/C(=C/c3ccc(-c4cccc([N+](=O)[O-])c4)o3)C(=O)N=C2S1	0.936	-3.5
CC(=O)CC(=O)Nc1ccc(Cl)cn1	1.02	5.1
O=[N+]([O-])c1cccc(-c2nc(-c3ccc(Cl)cc3)no2)c1	0.981	-9.4
CSc1ccc(CN2CCN(S(C)(=O)=O)CC2)cc1	1	0.3
Cn1c(-c2ccc(-c3nc4cnccc4n3C)cc2)nc2cnccc21	1.21*	-2.2
COc1ccc(-c2nnc(Nc3ccc(C)cc3)c3ccccc23)cc1	0.888	16.5
O=C(COc1ccc(Cl)cc1)N1CCN(C(=O)c2ccncc2)CC1	1.1	8.2
